Our source for the Potency, activation and activity change, negative = inhibition values is PubChem BioAssay (NCATS).

Records with an inconclusive call do not appear. Values without a mark were called inactive. Calls of active or inactive are those of the source. The call rests on the fitted dose curve; in most records, active means well fitted curve in the direction sought with a large enough effect; inconclusive means small, poorly fitted or top-dose-only effect, or another doubt; inactive means no such curve, though single readings can be large; an effect the other way counts as inactive or inconclusive.

For assay [1], the target named is Rap guanine nucleotide exchange factor 3 (Homo sapiens) (UniProt O95398). As to the kind of experiment: Confirmatory qHTS for antagonist of cAMP-regulated guanine nucleotide exchange factor 3 (EPAC1) (AID 1645880). Further: nearly all actives have a fitted effect of over 55% in size. Further: potency means the concentration at half of the fitted maximal effect.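 On activity, negative = inhibition: plate controls were DMSO only for no effect and full effect of the ATA control for full effect.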 As to conditions: EPAC1 Rap1B-BODIPY-GDP exchange, fluorescence; activity, negative = inhibition: at 115 µM (top of the series). The gist of the method: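 Nucleotide exchange uses 100 nM EPAC1, 250 nM RAP1B-BODIPY-GDP and 50 uM GDP, with compounds in a concentration-titration series. After 5 min at room temperature, fluorescence (480 nm ex/540 nm em) is read every 5 min for 30 min. Data are normalized to control ATA and DMSO.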

The target is the same in assay [2]. As to the kind of experiment: Confirmatory qHTS for agonist of cAMP-regulated guanine nucleotide exchange factor 3 (EPAC1) (AID 1645881;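 further: EPAC1 catalysed release of BODIPY-GDP from Rap1B seen as fluorescence loss; 100% = effect of cAMP agonist control; nearly all actives have a fitted effect of over 75% in size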). (In general: qHTS replaces the single test concentration by a dilution series.)
Assay [3] addresses Rap guanine nucleotide exchange factor 4 (Homo sapiens) (UniProt Q8WZA2). As to the kind of experiment: Confirmatory qHTS for agonist of cAMP-regulated guanine nucleotide exchange factor 4 (EPAC2) (AID 1645884).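 Further: nucleotide exchange releases bodipy-GDP from Rap1 and this lowers its fluorescence; on the % scale 0 is the no-effect control and ±100 the full control effect; nearly all actives have a fitted effect of over 65% in size.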
Assay [4] deals with Rap guanine nucleotide exchange factor 3 (Homo sapiens) (UniProt O95398). As to the kind of experiment: Counterscreen qHTS for antagonist of cAMP-regulated guanine nucleotide exchange factor 3 (EPAC1) (AID 1645888).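 Further: fluorescence loss as bound BODIPY-GDP is released from Rap1B; % of control where 0% means no effect.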 The gist of the method:
(§1)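 Rap1B–BODIPY-GDP (250 nM) with 50 uM GDP; compounds pin-transferred to 9.74 nM–152 uM final (activator) or from 7.32 nM upwards (inhibitor). Fluorescence Ex/Em 480/540 nm read at 5 and 30 min, then after adding cAMP or buffer, at room temperature.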
On the technique in general: Counterscreens check selectivity or assay interference.

Assay [5] has the same target. The assay is described as follows: Counterscreen qHTS for agonist of cAMP-regulated guanine nucleotide exchange factor 3 (EPAC1) (AID 1645889). Further: % of control where 0% means no effect; nearly all actives have a fitted effect of over 40% in size. In short, it runs like this:
as §1

Chain of Rap guanine nucleotide exchange factor 3 (Homo sapiens) (O95398 whole entry, looked up): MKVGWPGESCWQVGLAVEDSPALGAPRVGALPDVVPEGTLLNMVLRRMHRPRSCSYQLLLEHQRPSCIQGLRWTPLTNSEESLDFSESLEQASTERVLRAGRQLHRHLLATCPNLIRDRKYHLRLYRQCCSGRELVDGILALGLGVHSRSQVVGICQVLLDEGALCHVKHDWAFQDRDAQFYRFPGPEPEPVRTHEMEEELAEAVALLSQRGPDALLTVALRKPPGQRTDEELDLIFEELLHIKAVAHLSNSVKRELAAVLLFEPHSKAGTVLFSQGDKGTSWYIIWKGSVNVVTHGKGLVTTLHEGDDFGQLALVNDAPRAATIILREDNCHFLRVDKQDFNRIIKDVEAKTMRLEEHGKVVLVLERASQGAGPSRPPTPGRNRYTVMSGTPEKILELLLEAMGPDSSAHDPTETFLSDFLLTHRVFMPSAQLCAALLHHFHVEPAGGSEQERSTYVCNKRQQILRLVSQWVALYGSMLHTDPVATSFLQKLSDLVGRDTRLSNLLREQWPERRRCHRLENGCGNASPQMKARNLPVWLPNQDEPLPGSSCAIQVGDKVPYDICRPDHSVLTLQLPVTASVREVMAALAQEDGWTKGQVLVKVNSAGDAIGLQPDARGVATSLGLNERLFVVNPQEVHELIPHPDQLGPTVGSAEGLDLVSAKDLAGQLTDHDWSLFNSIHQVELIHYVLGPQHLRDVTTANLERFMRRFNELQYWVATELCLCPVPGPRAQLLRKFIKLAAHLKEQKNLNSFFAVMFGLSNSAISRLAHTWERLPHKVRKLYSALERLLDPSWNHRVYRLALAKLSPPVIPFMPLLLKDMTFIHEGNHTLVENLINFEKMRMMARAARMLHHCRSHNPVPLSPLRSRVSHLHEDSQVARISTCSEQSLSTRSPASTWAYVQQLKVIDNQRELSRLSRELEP
Chain of Rap guanine nucleotide exchange factor 4 (Homo sapiens) (Q8WZA2 whole entry, looked up): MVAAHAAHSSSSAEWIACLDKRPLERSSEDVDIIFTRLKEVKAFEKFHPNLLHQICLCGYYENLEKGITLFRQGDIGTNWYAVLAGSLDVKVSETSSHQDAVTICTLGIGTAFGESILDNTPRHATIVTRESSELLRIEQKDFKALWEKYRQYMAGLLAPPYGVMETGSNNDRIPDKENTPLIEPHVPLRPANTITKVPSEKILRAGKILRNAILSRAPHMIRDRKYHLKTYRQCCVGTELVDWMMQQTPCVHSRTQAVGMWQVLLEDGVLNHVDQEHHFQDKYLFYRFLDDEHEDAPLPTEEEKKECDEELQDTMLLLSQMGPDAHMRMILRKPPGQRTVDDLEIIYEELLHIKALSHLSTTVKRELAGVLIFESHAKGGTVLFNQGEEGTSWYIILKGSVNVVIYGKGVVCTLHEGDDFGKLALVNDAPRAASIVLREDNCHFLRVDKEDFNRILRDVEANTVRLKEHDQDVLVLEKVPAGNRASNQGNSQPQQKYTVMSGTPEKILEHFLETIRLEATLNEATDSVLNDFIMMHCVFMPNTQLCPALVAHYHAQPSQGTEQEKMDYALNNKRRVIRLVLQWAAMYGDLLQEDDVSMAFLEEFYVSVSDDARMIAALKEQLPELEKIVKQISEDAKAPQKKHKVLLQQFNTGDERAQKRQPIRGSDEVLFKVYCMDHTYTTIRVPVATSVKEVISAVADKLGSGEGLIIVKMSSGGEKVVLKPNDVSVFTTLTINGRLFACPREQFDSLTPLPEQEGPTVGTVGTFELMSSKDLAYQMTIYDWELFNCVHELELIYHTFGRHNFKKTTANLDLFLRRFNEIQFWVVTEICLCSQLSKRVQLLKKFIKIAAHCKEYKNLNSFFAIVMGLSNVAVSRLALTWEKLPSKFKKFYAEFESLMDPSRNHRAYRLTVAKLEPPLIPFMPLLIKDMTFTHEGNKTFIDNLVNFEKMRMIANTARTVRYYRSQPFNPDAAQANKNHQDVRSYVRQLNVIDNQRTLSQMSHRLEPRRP

As for `CC(=O)OCCNc1cc(N2CCN(C)CC2)c2noc3c2c1C(=O)c1ccccc1-3`, the Potency entry in assay [1], in assay [2], in assay [3], in assay [4] and in assay [5] was “inactive” in each case.
For `O=C(O)C1=CC[C@@H](c2ccc(Cl)cc2)N(S(=O)(=O)c2ccc(Cl)cc2)[C@H]1c1ccc(Br)cc1`, the Potency in assay [1] is 75.7 µM (active). Besides, the Potency result in assay [2], in assay [3], in assay [4] and in assay [5] was “inactive” in each case.
Regarding `CCCc1cc(=O)oc2cc(C)cc(OCC(=O)N[C@@H](CSCc3ccccc3)C(=O)O)c12`, the Potency entry in assay [1], in assay [2], in assay [3], in assay [4] and in assay [5] was “inactive” in each case.
With `COc1ccccc1CN(C(=O)CNC(=O)c1ccco1)C(C(=O)NCC1CCCO1)c1ccc(OC)c(OC)c1` (stereo not given), the Potency result in assay [1], in assay [2], in assay [3], in assay [4] and in assay [5] was “inactive” each time.
Turning to `CCCN(C(=O)COC(=O)COc1c(C)cccc1C)c1c(N)n(Cc2ccccc2)c(=O)[nH]c1=O`, the Potency result in assay [1], in assay [2], in assay [3], in assay [4] and in assay [5] was “inactive” in each case.
`Cc1ccc2c(c1)C(=O)CC(c1ccccc1)S2` (stereo not given): the Potency result in assay [1] and in assay [2] was “inactive” throughout. In addition, the activation in assay [3] was -3.98% [at 17.1 µM, percent relative to cAMP agonist control]; in assay [5], 6.35% [at 30.8 µM]. For the same compound, the activity change, negative = inhibition in assay [4] is -21.7% [at 30.8 µM].
Consider `O=C1CCc2cc(S(=O)(=O)NCc3ccc(F)cc3)cc3c2N1CC3`, for which the Potency result in assay [1], in assay [2], in assay [3], in assay [4] and in assay [5] was “inactive” in each case.
On to `CCC(=O)N1N=C(c2ccc(Cl)cc2)CC1c1ccco1` (stereo not given), for which the Potency result in assay [1], in assay [2], in assay [3], in assay [4] and in assay [5] was “inactive” in each case.
In the case of `Cc1ccc(/C=C2\S/C(=N/S(=O)(=O)c3cccs3)NC2=O)cc1`, in assay [1], the Potency was 67.5 µM (active). Also, the Potency entry in assay [2], in assay [3], in assay [4] and in assay [5] was “inactive” in each case.
On to `COc1ccccc1C1CC(=O)Oc2cc(C)cc(C)c21` (stereo not given), for which the Potency result in assay [1] and in assay [2] was “inactive” throughout. Moreover, the activation is 3.14% [at 17.1 µM, percent relative to cAMP agonist control] in assay [3] and 7.71% [at 30.8 µM] in assay [5]. For the same compound, the activity change, negative = inhibition in assay [4] was -8.23% [at 30.8 µM].
Consider `O=C(CCCN1C(=O)/C(=C/c2ccccc2)SC1=S)Nc1ccccc1O`, for which the Potency result in assay [1], in assay [2], in assay [3], in assay [4] and in assay [5] was “inactive” each time.
For `COc1cc(/C=C2\SC(=Nc3ccc(Cl)c(C(=O)O)c3)NC2=O)c(Br)c(Br)c1O`, in assay [1], the Potency was 2.82 µM (active). For the same compound, the Potency result in assay [2] is “inactive”. For the same compound, the activation was 9.28% [at 17.1 µM, percent relative to cAMP agonist control] in assay [3] and 0.17% [at 30.8 µM] in assay [5]. For the same compound, the activity change, negative = inhibition in assay [4] is -1.87% [at 30.8 µM].
For `O=C(c1ccc(-c2ccccc2Cl)o1)N1CCC1`, the Potency entry in assay [1] and in assay [2] was “inactive” each time. The activation is 0.137% [at 17.1 µM, percent relative to cAMP agonist control] in assay [3] and 3.77% [at 30.8 µM] in assay [5]. In addition, the activity change, negative = inhibition in assay [4] was -16.6% [at 30.8 µM].
Consider `CC(C)(C(=O)N1CCC1(C)C(=O)NS(=O)(=O)c1cccc(Cl)c1)c1ccccc1` (stereo not given), for which the Potency in assay [1] was 75.7 µM (active). Further, the Potency entry in assay [2], in assay [3], in assay [4] and in assay [5] was “inactive” throughout.
As for `Cc1onc(-c2c(Cl)cccc2Cl)c1C(=O)c1ccc(F)cc1`, the Potency entry in assay [1], in assay [2], in assay [3], in assay [4] and in assay [5] was “inactive” throughout.
As for `Cc1cc(/C=C2\SC(=S)NC2=O)c(C)n1-c1ccc(O)cc1`, the Potency in assay [1] is 84.9 µM (active). In addition, the Potency entry in assay [2], in assay [3], in assay [4] and in assay [5] was “inactive” in each case.
Turning to `O=C1C(=Cc2ccccc2Cl)CCc2ccccc21`, the Potency result in assay [1], in assay [2], in assay [3], in assay [4] and in assay [5] was “inactive” throughout.
For the compound `CNc1nc(C)cc(C)c1S(=O)(=O)c1ccc(C)cc1`, the Potency result in assay [1] and in assay [2] was “inactive” in each case. In addition, the activation in assay [3] was 6.77% [at 17.1 µM, percent relative to cAMP agonist control]; in assay [5], 14.5% [at 30.8 µM]. Moreover, in assay [4], the activity change, negative = inhibition is -11.2% [at 30.8 µM].
Consider `Cc1ccc(C(=O)NCCCNC(=O)c2ccc(Cl)cc2)cn1`, for which the Potency result in assay [1], in assay [2], in assay [3], in assay [4] and in assay [5] was “inactive” each time.
As to `CC1(C(=O)NS(=O)(=O)c2cccc(Cl)c2)CCN1C(=O)C1(c2ccc(Cl)cc2)CCC1` (stereo not given), the Potency in assay [1] is 11.2 µM (active). Further, the Potency entry in assay [2] is “inactive”. Also, the activation in assay [3] was 6.65% [at 17.1 µM, percent relative to cAMP agonist control]; in assay [5], 5.49% [at 30.8 µM]. In addition, in assay [4], the activity change, negative = inhibition is -18.6% [at 30.8 µM].
Regarding `COC(=O)C1=C(C)N(CCCC(=O)O)C(=O)NC1c1ccc(-c2ccccc2)cc1` (stereo not given), the Potency entry in assay [1], in assay [2], in assay [3], in assay [4] and in assay [5] was “inactive” throughout.
Take `COc1cc(/C=C2/C(=O)NN(c3ccc(Cl)c(Cl)c3)C2=O)cc([N+](=O)[O-])c1O`: the Potency in assay [1] was 6.75 µM (active). Further, the Potency result in assay [2], in assay [3], in assay [4] and in assay [5] was “inactive” throughout.
